Among the data in PubChem BioAssay (EPA / NIEHS) are outcome and AC50 values, retold here.

SMILES strings stand for the structures. The source holds several records for some structures; these can differ, active in one and inactive in another. Active and inactive are the calls of the source. How the source made its calls: active means hit-call score of the fitted dose curve at least 0.9, where 1 is the maximum; inactive means score below 0.9.

The nature of this assay: CCTE_Shafer_MEA_acute_interburst_interval_mean: CCTE's Neural Acute Assay for Mean Interburst Interval, Shafer Lab (AID 2284016).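 Further: percent change of mean interburst interval versus each well's own pre-dose baseline.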 As to the method:
CCTE_Shafer_MEA_acute assay is conducted using Axion Biosystems 48 well microelectrode array (MEA) plates and Maestro recording system. Each well of the MEA plate contains a grid of 16 microelectrodes embedded in the culture surface. Electrically active cells, such as neurons, can be cultured over the electrodes, and electrical activity in these cells can be recorded extracellularly. The spontaneous firing of neurons is captured from each electrode on a microsecond timescale providing both temporally and spatially precise data. […] The CCTE_Shafer_MEA_acute assay uses primary cultures of rat cortical neurons. As these cultures mature over time, neural networks develop functional activity and form cohesive networks in which electrical activity can be highly coordinated. Baseline 40-minute recordings are made on days post-plating 13 or 15, followed by a secondary 40-minute recording after chemical exposure.CCTE_Shafer_MEA_acute_interburst_interval_mean is a component of the CCTE_Shafer_MEA_acute assay. It measures the average time between the start of consecutive single-electrode bursts (temporally-clustered groups of action potential firing) during a recording in a microelectrode array (MEA) using Axion Biosystems Maestro 768 channel amplifier with the AxIS adaptive spike detector. The recordings before and after chemical treatment are used to calculate a percent change in the mean inter-burst interval in each well.Data from the assay component CCTE_Shafer_MEA_acute_interburst_interval_mean was analyzed into 1 assay endpoint. This assay endpoint, CCTE_Shafer_MEA_acute_interburst_interval_mean, was analyzed in the negative analysis fitting direction relative to DMSO as the negative control and baseline of activity. Using a type of functional reporter, gain or loss-of-signal activity can be used to understand electrical activity.
Spontaneous activity in the cortical cultures was recorded using an Axion Biosystems Maestro 768 channel amplifier and Axion Integrated Studios (AxIS) v1.8 (or later) software. The amplifier recorded from all channels simultaneously (gain = 1200 x; sampling rate = 12.5 kHz/channel): raw signals were filtered with a Butterworth band-pass filter (300-5000 Hz), which filters out slower local field potentials leaving only fast potentials, i.e., "spikes", arising from extracellular currents associated with action potentials (Pine 2006; Wheeler and Nam 2011). On-line spike detection of filtered signals was conducted with the AxIS adaptive spike detector, using a threshold of 8x the root mean squared (rms) noise on each channel. Any electrodes with rms noise levels greater than 5 uV were grounded (e.g., no data were recorded). Once grounded, an electrode was grounded for the duration of the experiment. All recordings were conducted at 37 C. Wells were deemed usable if on the day of the exposure >/= 10 electrodes were active (defined as >/= 5 spikes/min). On DIV 13 or 15, a minimum of three wells from one cortical culture preparation were treated with each compound (0.03-40 uM). Prior to recording baseline activity, each mwMEA plate was placed in the Maestro at 37 C and allowed to sit for 20 min while firing rates stabilized. Baseline activity (40 min) was recorded before the addition of each compound. An additional 40 min of spontaneous activity was recorded in the presence of each compound. Changes in network parameters relative to baseline were assessed following compound treatment.
Turning to `O=C(O)c1nc(Cl)ccc1Cl`, the outcome was inactive.

Take `Fc1ccc(Oc2ccnc3cc(Cl)cc(Cl)c23)cc1`: the molecule was classed as inactive.

For the molecule `CC1COC(Cn2cncn2)(c2ccc(Oc3ccc(Cl)cc3)cc2Cl)O1` (stereo not given), the outcome was inactive.

One may read the AC50 as the midpoint of the concentration-response curve, whichever way the signal moves. As to `CO/C=C(/C(=O)OC)c1ccccc1Oc1cc(Oc2ccccc2C#N)ncn1`, the half-maximal activity concentration (AC50) is 11.1 µM (active).

As to `CCCC1COC(Cn2cncn2)(c2ccc(Cl)cc2Cl)O1` (stereo not given), the call was inactive.

In the case of `C=CCC1=C(C)[C@@H](OC(=O)[C@@H]2[C@@H](C=C(C)C)C2(C)C)CC1=O`, the call was inactive.

In the case of `N#Cc1nn(-c2c(Cl)cc(C(F)(F)F)cc2Cl)c(N)c1S(=O)C(F)(F)F` (stereo not given), the outcome was inactive and the AC50 was 8.32 µM (active).

Regarding `CC(C)(C)c1ccc(CSc2cnn(C(C)(C)C)c(=O)c2Cl)cc1`, the AC50 was 0.492 µM (active).

On to `C=CCC1=C(C)C(OC(=O)C2C(C=C(C)C)C2(C)C)CC1=O` (stereo not given), for which the AC50 is 3.88 µM (active) and the outcome was inactive.

Regarding `CON(C)C(=O)Nc1ccc(Cl)c(Cl)c1`, the molecule was called inactive.

Turning to `CCNc1nc(Cl)nc(NC(C)C)n1`, the molecule was called inactive.

As for `Cc1c(F)c(F)c(COC(=O)C2C(/C=C(\Cl)C(F)(F)F)C2(C)C)c(F)c1F` (stereo not given), the call was inactive.

Take `COP(N)(=O)SC` (stereo not given): the molecule was classed as inactive.

With `Cc1ccc(-c2c(Cl)nc(C#N)n2S(=O)(=O)N(C)C)cc1`, the AC50 is 6.03 µM (active).

As for `C#CCOS(=O)OC1CCCCC1Oc1ccc(C(C)(C)C)cc1` (stereo not given), the molecule was classed as inactive.

On to `CS/C(C)=N/OC(=O)N(C)SN(C)C(=O)O/N=C(\C)SC`, for which the AC50 was 29.7 µM (active).

As to `CNC(=O)ON=CC(C)(C)SC`, the call was inactive.

On to `CC(Oc1ccc(Cl)cc1Cl)C(=O)O` (stereo not given), for which the molecule was called inactive.

Take `COc1ccc(C(c2ccc(OC)cc2)C(Cl)(Cl)Cl)cc1`: the result was inactive.

Turning to `CCCCNC(=O)OCC#CI`, the AC50 was 31.4 µM (active).

Consider `CCOP(=S)(OCC)SCn1c(=O)oc2cc(Cl)ccc21`, for which the AC50 is 30.2 µM (active).

For `CC(C)Oc1cc(-n2nc(C(C)(C)C)oc2=O)c(Cl)cc1Cl`, the concentration at half-maximal activity (AC50) was 4.16 µM (active).

Consider `CCCN(CCC)c1c([N+](=O)[O-])cc(S(N)(=O)=O)cc1[N+](=O)[O-]`, for which the AC50 was 5 µM (active).

With `COC(=O)C(C)Oc1ccc(Oc2ccc(Cl)cc2Cl)cc1` (stereo not given), the call was inactive.

As for `COP(=S)(OC)Oc1nc(Cl)c(Cl)cc1Cl`, the outcome was inactive.

Turning to `COC(=O)N(OC)c1ccccc1COc1ccn(-c2ccc(Cl)cc2)n1`, the outcome was inactive.

As for `OC(c1ccc(Cl)cc1)(c1cncnc1)c1ccccc1Cl` (stereo not given), the AC50 was 3.27 µM (active).

For `N#CC(CCc1ccc(Cl)cc1)(Cn1cncn1)c1ccccc1` (stereo not given), the result was inactive.
